Data published in PubChem BioAssay.

Assay: E. coli DRC41 culture turbidity changes, primary screen, E. coli filamentation inducer project, strain DRC41, OD650, 48 h (AID 1152);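 also: E. coli MC1000 strain DRC41 lacking acrAB efflux pump and sulA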
Conditions: E. coli DRC41 (acrAB sulA), higher = more signal, called active from +8 up or from −8 down

z-score, inactive:
CCOC(=O)[C@H](Cc1ccccc1)NC(=O)CCC1CC(OC(=O)NCc2cccc3ccccc23)CC2(CCCC(COC(=O)NCc3cccc(C(F)(F)F)c3)O2)O1 (stereo not given in full) 0.263
COC(=O)CC=C[C@@H](C)[C@@H](C=NOC(C)CN1CCCc2nc(C)c(C)cc21)OC (stereo not given in full) -0.4
COC(=O)[C@@H]1CC[C@H](C)[C@@H](c2ccc(C)cc2)N1C(=O)c1ccc(C=NO[C@H](C)c2cn([C@H](CO)Cc3ccccc3)nn2)cc1 -0.25
CO[C@@H]1C=CCC(=O)N[C@@H](C)C(=O)OC[C@@H](OC)[C@H](C)CCCC(=O)OC[C@H]1C 0.0058
COc1ccc(O[C@H]2C=C[C@@H](c3ccccc3)O[C@@H]2CON=C(C)C)cc1 -2.05
CCOC(=O)[C@H](CC(C)C)NC(=O)CCC1CC(OC(=O)NCc2cccc3ccccc23)CC2(CCCC(COC(=O)NCCOC)O2)O1 (stereo not given in full) 1.24
CCCCC#C[C@@H]1C=C[C@H](Oc2ccc(C(=O)OC)cc2)[C@@H](COC(=O)OCC)O1 0.0015
Cc1ccc(S(=O)(=O)n2c3ccccc3c3nnc(C(=O)c4ccccc4)nc32)cc1 1.04
COc1ccc(O[C@H]2C=C[C@@H](c3ccccc3)O[C@@H]2CON=CC[C@@H]2C=C[C@H](OC(C)=O)[C@@H](COC(C)=O)O2)cc1 -0.259
O=C(NN=C1C[C@@H](O)[C@@H](O)[C@@H]2[C@@H]3C(=O)N(Cc4ccccc4)C(=O)[C@@H]3CC[C@@H]12)OCc1ccccc1 0.151
